# Reference: article PMC9911399, “Two distinct binding modes provide the RNA-binding protein RbFox with extraordinary sequence specificity”
# Changes are numbered by the printed parent chain; changes in the protein carry UniProt numbers. Over roughly 16,000 sequences, “ka relative to ugcaugu” has its median near 0.096; the highest 2% begin near 0.35. Only a selection was taken, and the highest values are over-represented in it overall.
# T1: RBFOX1 RRM RbFoxmut (Fox-RRM*) (Homo sapiens, UniProt Q9NWB1 109-208, R118D;E147R;N151S;E152T)
# T1 sequence: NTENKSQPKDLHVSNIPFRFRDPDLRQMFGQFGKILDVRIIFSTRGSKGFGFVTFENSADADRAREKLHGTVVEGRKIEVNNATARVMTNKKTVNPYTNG
# B1: UACUCAU (DNA:RNA)
# RNA: GGGAGACCGGAAUUCAGAUUGUCCUACUCAUUUAAAUCCCGUCGUAGCCACCA
# DNA 1: CAATCTGAATTCCGGTCTCCC
# DNA 2: TGGTGGCTACGACGGGATT
# B2: CUACUCU (DNA:RNA)
# RNA: B1 RNA with U25C, A26U, C27A, U28C, C29U, A30C
# DNA 1: CAATCTGAATTCCGGTCTCCC
# DNA 2: TGGTGGCTACGACGGGATT
# B3: ACAGGAC (DNA:RNA)
# RNA: B1 RNA with U25A, A26C, C27A, U28G, C29G, U31C
# DNA 1: CAATCTGAATTCCGGTCTCCC
# DNA 2: TGGTGGCTACGACGGGATT
# B4: GGGAGUU (DNA:RNA)
# RNA: B1 RNA with U25G, A26G, C27G, U28A, C29G, A30U
# DNA 1: CAATCTGAATTCCGGTCTCCC
# DNA 2: TGGTGGCTACGACGGGATT
# B5: CUCGGGU (DNA:RNA)
# RNA: B1 RNA with U25C, A26U, U28G, C29G, A30G
# DNA 1: CAATCTGAATTCCGGTCTCCC
# DNA 2: TGGTGGCTACGACGGGATT
# B6: AACUACA (DNA:RNA)
# RNA: B1 RNA with U25A, C29A, A30C, U31A
# DNA 1: CAATCTGAATTCCGGTCTCCC
# DNA 2: TGGTGGCTACGACGGGATT
# B7: GCUCAGC (DNA:RNA)
# RNA: GGGAGACCGGAAUUCAGAUUGUCCGCUCAGCUUAAAUCCCGUCGUAGCCACCA
# DNA 1: CAATCTGAATTCCGGTCTCCC
# DNA 2: TGGTGGCTACGACGGGATT
# B8: GGGUUGU (DNA:RNA)
# RNA: B7 RNA with C26G, U27G, C28U, A29U, C31U
# DNA 1: CAATCTGAATTCCGGTCTCCC
# DNA 2: TGGTGGCTACGACGGGATT
# B9: GGGUUUG (DNA:RNA)
# RNA: B7 RNA with C26G, U27G, C28U, A29U, G30U, C31G
# DNA 1: CAATCTGAATTCCGGTCTCCC
# DNA 2: TGGTGGCTACGACGGGATT
# B10: GUCCGGG (DNA:RNA)
# RNA: B7 RNA with C26U, U27C, A29G, C31G
# DNA 1: CAATCTGAATTCCGGTCTCCC
# DNA 2: TGGTGGCTACGACGGGATT
# B11: GGGGGGU (DNA:RNA)
# RNA: B7 RNA with C26G, U27G, C28G, A29G, C31U
# DNA 1: CAATCTGAATTCCGGTCTCCC
# DNA 2: TGGTGGCTACGACGGGATT
# B12: GUCGGGU (DNA:RNA)
# RNA: B7 RNA with C26U, U27C, C28G, A29G, C31U
# DNA 1: CAATCTGAATTCCGGTCTCCC
# DNA 2: TGGTGGCTACGACGGGATT
# B13: GGGUUUU (DNA:RNA)
# RNA: B1 RNA with U25G, A26G, C27G, C29U, A30U
# DNA 1: CAATCTGAATTCCGGTCTCCC
# DNA 2: TGGTGGCTACGACGGGATT
# B14: AAGCAAG (DNA:RNA)
# RNA: B7 RNA with G25A, C26A, U27G, G30A, C31G
# DNA 1: CAATCTGAATTCCGGTCTCCC
# DNA 2: TGGTGGCTACGACGGGATT
# B15: UGCCAGG (DNA:RNA)
# RNA: B7 RNA with G25U, C26G, U27C, C31G
# DNA 1: CAATCTGAATTCCGGTCTCCC
# DNA 2: TGGTGGCTACGACGGGATT
# B16: UCCCAGC (DNA:RNA)
# RNA: B7 RNA with G25U, U27C
# DNA 1: CAATCTGAATTCCGGTCTCCC
# DNA 2: TGGTGGCTACGACGGGATT
# B17: AAUUCGA (DNA:RNA)
# RNA: B1 RNA with U25A, C27U, A30G, U31A
# DNA 1: CAATCTGAATTCCGGTCTCCC
# DNA 2: TGGTGGCTACGACGGGATT
# B18: GGUACUG (DNA:RNA)
# RNA: B7 RNA with C26G, C28A, A29C, G30U, C31G
# DNA 1: CAATCTGAATTCCGGTCTCCC
# DNA 2: TGGTGGCTACGACGGGATT
# B19: CCGCAUC (DNA:RNA)
# RNA: B7 RNA with G25C, U27G, G30U
# DNA 1: CAATCTGAATTCCGGTCTCCC
# DNA 2: TGGTGGCTACGACGGGATT
# B20: CGCAUCU (DNA:RNA)
# RNA: B1 RNA with U25C, A26G, U28A, C29U, A30C
# DNA 1: CAATCTGAATTCCGGTCTCCC
# DNA 2: TGGTGGCTACGACGGGATT
# B21: GCGCAUC (DNA:RNA)
# RNA: B7 RNA with U27G, G30U
# DNA 1: CAATCTGAATTCCGGTCTCCC
# DNA 2: TGGTGGCTACGACGGGATT
# B22: GCAUAUC (DNA:RNA)
# RNA: B7 RNA with U27A, C28U, G30U
# DNA 1: CAATCTGAATTCCGGTCTCCC
# DNA 2: TGGTGGCTACGACGGGATT
# B23: GCAUCUU (DNA:RNA)
# RNA: B1 RNA with U25G, A26C, C27A, A30U
# DNA 1: CAATCTGAATTCCGGTCTCCC
# DNA 2: TGGTGGCTACGACGGGATT
# B24: GCAUCUC (DNA:RNA)
# RNA: B7 RNA with U27A, C28U, A29C, G30U
# DNA 1: CAATCTGAATTCCGGTCTCCC
# DNA 2: TGGTGGCTACGACGGGATT
# B25: GGUACGA (DNA:RNA)
# RNA: B7 RNA with C26G, C28A, A29C, C31A
# DNA 1: CAATCTGAATTCCGGTCTCCC
# DNA 2: TGGTGGCTACGACGGGATT
# B26: ACUUUAC (DNA:RNA)
# RNA: B7 RNA with G25A, C28U, A29U, G30A
# DNA 1: CAATCTGAATTCCGGTCTCCC
# DNA 2: TGGTGGCTACGACGGGATT
# B27: GACGUGU (DNA:RNA)
# RNA: B1 RNA with U25G, U28G, C29U, A30G
# DNA 1: CAATCTGAATTCCGGTCTCCC
# DNA 2: TGGTGGCTACGACGGGATT
# B28: AGUGAAA (DNA:RNA)
# RNA: B7 RNA with G25A, C26G, C28G, G30A, C31A
# DNA 1: CAATCTGAATTCCGGTCTCCC
# DNA 2: TGGTGGCTACGACGGGATT
# B29: AGUUGGG (DNA:RNA)
# RNA: B7 RNA with G25A, C26G, C28U, A29G, C31G
# DNA 1: CAATCTGAATTCCGGTCTCCC
# DNA 2: TGGTGGCTACGACGGGATT
# B30: ACUUACC (DNA:RNA)
# RNA: B7 RNA with G25A, C28U, G30C
# DNA 1: CAATCTGAATTCCGGTCTCCC
# DNA 2: TGGTGGCTACGACGGGATT
# B31: GACUUUG (DNA:RNA)
# RNA: B1 RNA with U25G, C29U, A30U, U31G
# DNA 1: CAATCTGAATTCCGGTCTCCC
# DNA 2: TGGTGGCTACGACGGGATT
# Molecular target: T1, RBFOX1 RRM RbFoxmut (Fox-RRM*)
# Experiment: EMSA; HiTS-Eq, 1 nM pool, 10 min; buffer printed only for the single-RNA assays: 10 mM Tris pH 7.5, 150 mM NaCl, 3.4 mM EDTA, 0.001% NP-40, 30 C
# Settings: tags: His6 N-terminal (pET28a); label: 5' 32P
# Procedure, shortened: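 Purified RbFox RRM (wild type or mutant) was equilibrated for 10 min in 50 µL with 1 nM of a 5′-radiolabelled pool of RNA with 7 randomized nucleotides, its flanks annealed to DNA oligonucleotides, across increasing protein concentrations. Free RNA was separated by 8% native PAGE, excised, reverse-transcribed, PCR-barcoded and sequenced on an Illumina HiSeq 2500. Relative association constants came from read-count changes of each variant against the control reaction, normalised to the cognate motif.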
row,Binder,binding signal
1,B1,0.0982 KA relative to UGCAUGU
2,B2,0.0641 KA relative to UGCAUGU
3,B3,0.0906 KA relative to UGCAUGU
4,B4,0.09 KA relative to UGCAUGU
5,B5,0.0903 KA relative to UGCAUGU
6,B6,0.121 KA relative to UGCAUGU
7,B7,0.0895 KA relative to UGCAUGU
8,B8,0.448 KA relative to UGCAUGU
9,B9,0.741 KA relative to UGCAUGU
10,B10,0.0861 KA relative to UGCAUGU
11,B11,0.0952 KA relative to UGCAUGU
12,B12,0.132 KA relative to UGCAUGU
13,B13,0.0749 KA relative to UGCAUGU
14,B14,0.103 KA relative to UGCAUGU
15,B15,0.0858 KA relative to UGCAUGU
16,B16,0.1 KA relative to UGCAUGU

row,Binder,binding signal
1,B17,0.0737 KA relative to UGCAUGU
2,B18,0.112 KA relative to UGCAUGU
3,B19,0.258 KA relative to UGCAUGU
4,B20,0.395 KA relative to UGCAUGU
5,B21,0.49 KA relative to UGCAUGU
6,B22,0.073 KA relative to UGCAUGU
7,B23,0.33 KA relative to UGCAUGU
8,B24,0.135 KA relative to UGCAUGU
9,B25,0.165 KA relative to UGCAUGU
10,B26,0.114 KA relative to UGCAUGU
11,B27,0.15 KA relative to UGCAUGU
12,B28,0.095 KA relative to UGCAUGU
13,B29,0.0708 KA relative to UGCAUGU
14,B30,0.0997 KA relative to UGCAUGU
15,B31,0.0901 KA relative to UGCAUGU
